# Measured values taken from PubChem BioAssay AID2012 (Sanford-Burnham Center for Chemical Genomics, 2009).
# Out of some 290,000 compounds screened, about 2,700 (0.93%) were called active. No rule for the calls is given here. Shown is part of a subset that was picked to be rich in actives.
# Biological target: Eukaryotic translation initiation factor 4H (Homo sapiens) (UniProt Q15056)
# Assay: eIF4H binding inhibition – biochemical, uHTS, fluorescence polarization, translation initiation inhibitor project, primary screen (AID 2012);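 also: calls also rest on retests at 20 µM and on dose response follow-up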
# Details: eIF4H fluorescence polarization binding assay, stronger effect = higher value
Compound,inhibition (at 35 µM),"inhibition (confirmation average, at 20 µM) [%]"
CN1CCC(OC(=O)c2cccc(F)c2)CC1,-5.1% (inactive),–
c1ccc(CCNC2CCCCCC2)cc1,11% (inactive),–
Cc1nc2ccccc2c(=O)n1-c1ccc(Cl)cc1Cl,1.9% (inactive),–
COc1ccc(N=Cc2c(O)n(C)c(=O)[nH]c2=O)cc1,35.4% (inactive),–
COc1ccc(N2C(=O)/C(=C/c3ccco3)C(=O)NC2=S)cc1,74.6% (active),76.5
Cc1cccc(N2C(=O)NC(=O)/C(=C\c3cnn(-c4ccccc4)c3)C2=O)c1,-2.6% (inactive),–
CCN1C(=O)C(=Cc2c(C)n(CC(=O)NCC3CCCO3)c3ccccc23)C(=O)N(CC)C1=S (centres undefined),48.5% (inactive),–
COc1ccc2[nH]c3c(c2c1)CCN[C@H]3C,-4.1% (inactive),–
Cc1ccc(S(=O)(=O)N(C)c2ccc(C(=O)NCC3(N(C)C)CCCCC3)cc2)cc1,0.5% (inactive),–
O=C1NC(=O)N(Cc2ccco2)C(=O)/C1=C\c1cccn1CCOc1ccccc1,49.4% (inactive),–
Cc1ccc(C2CN(C)CC2C(=O)c2ccc(F)cc2)cc1 (centres undefined),-1.4% (inactive),–
CCC(=NCc1ccco1)c1c(O)n(Cc2ccccc2)c(=O)[nH]c1=O,67.3% (active),73.8
COc1cccc(C(=O)N2C[C@H]3C[C@@H](C2)c2cccc(=O)n2C3)c1,18.7% (inactive),–
O=C1NC(=O)N(c2ccccc2)C(=O)/C1=C/c1ccc([N+](=O)[O-])s1,70.5% (inactive),22.6
Cc1cc(/C=C2/C(=O)NC(=O)N(Cc3ccco3)C2=O)c(C)n1-c1ccc(C(=O)O)cc1,84% (inactive),42.8
O=C(N/N=C/c1c(O)n(Cc2ccccc2)c(=O)[nH]c1=O)c1ccccc1,74.3% (active),67.6
CN(c1ccccc1)c1ccc([N+](=O)[O-])c2nonc12,9.8% (inactive),–
CN(C)C(=O)Oc1ccc2c(c1)O/C(=C\c1ccccc1)C2=O,-7% (inactive),–
CC(=O)c1c(O)n(C2CCCCCC2)c(=O)[nH]c1=O,82% (active),–
CCCCn1c(=O)c(C(=O)Nc2ccccc2Cl)c(O)c2ccccc21,-6% (inactive),–
CCCCC(=O)N/N=C/c1c(O)n(-c2ccccc2)c(=O)[nH]c1=O,12.9% (inactive),–
CC1CCC(N(C)C2CCN(C)CC2)CC1 (centres undefined),-3.9% (inactive),–
O=C(Cc1ccc(Cl)cc1)NCCN1CCN(C(=O)Cc2ccc(Cl)cc2)CC1,-0.4% (inactive),–
COc1cccc(OC)c1C(=O)NC(=S)N1C[C@H]2C[C@H](C1)c1cccc(=O)n1C2,-6.5% (inactive),–
CC/C(=N\NC(=O)c1ccccc1O)c1c(O)n(Cc2ccccc2)c(=O)[nH]c1=O,43.2% (inactive),–

Compound,inhibition (at 35 µM),"inhibition (confirmation average, at 20 µM) [%]"
O=C1NC(=O)N(CCc2ccc(F)cc2)C(=O)/C1=C/C=C/c1ccccc1,4.2% (inactive),–
C=CCN1C(=O)NC(=O)/C(=C/c2ccc(OCC(=O)Nc3ccc(C)cc3)cc2)C1=O,-6.2% (inactive),–
CC1(C)Cc2c(C#N)c(N3CCNCC3)nc(-c3ccco3)c2CS1,84.6% (active),77.5
COc1ccc(CNCCc2c[nH]c3ccccc23)cc1OC,-0.9% (inactive),–
O=c1[nH]c(=O)n(Cc2ccccc2)c(O)c1/C=N/Nc1c(F)c(F)c(F)c(F)c1F,92.3% (active),–
O=c1[nH]c(=O)n(CCc2ccccc2)c(O)c1/C=N/N1CCOCC1,3.3% (inactive),–
Cc1cccc(NC(=O)N2CC3CC(C2)c2cccc(=O)n2C3)c1 (centres undefined),-1.5% (inactive),–
CCCCC(=O)N/N=C/c1c(O)n(CCC2=CCCCC2)c(=O)[nH]c1=O,26.1% (inactive),–
CCN1CCN(Cc2cc(OC)c3c(c2)OCO3)CC1,10.2% (inactive),–
COc1ccc(CNCCc2ccc3c(c2)OCO3)c(OC)c1OC,18.8% (inactive),–
CC(=O)Nc1ccc(C(=O)C(Cc2ccccc2)N(C)C)cc1 (centres undefined),-9.3% (inactive),–
CCCCn1c(O)c(C(CC)=NCc2ccco2)c(=O)[nH]c1=O,9.5% (inactive),–
CCC(=NCCc1ccccc1)c1c(O)n(C2CCCCC2)c(=O)[nH]c1=O,-8% (inactive),–
CN(C)c1ccc(/C=C2\CC3C4CC=C5CC(O)CCC5(C)C4CCC3(C)C2=O)cc1 (centres undefined),3.9% (active),87.3
CC(=NCC1CCCO1)c1c(O)n(-c2ccccc2)c(=O)[nH]c1=O (centres undefined),-5.3% (inactive),–
COc1cccc(N2C(=O)NC(=O)/C(=C\c3ccc([N+](=O)[O-])s3)C2=O)c1,73.8% (active),101
CN(C)S(=O)(=O)c1cc(C(=O)N2CCC(C(=O)O)(c3ccccc3)CC2)ccc1Cl,-1.5% (inactive),–
COc1ccc(CN2C(=O)NC(=O)/C(=C\c3ccc(OC)c(OC)c3OC)C2=O)cc1,9% (active),60.4
O=C(O)COc1ccccc1/C=C1\C(=O)NC(=O)N(CCC2=CCCCC2)C1=O,94% (active),–
O=c1c2ccccc2nc(/C=C/c2ccc(F)cc2)n1-c1ccccc1O,18.9% (inactive),–
O=c1[nH]c(=O)n(CCc2ccc(F)cc2)c(O)c1/C=N/N1CCCCC1,-3.1% (inactive),–
O=[N+]([O-])c1cnc2ccc3ccccc3c2c1,1.5% (inactive),–
CCN(CC)C(=O)c1ccc(NC(=O)c2sccc2-c2ccccc2)cc1,-5.8% (inactive),–
O=C(N/N=C/c1c(O)n(C2CC2)c(=S)[nH]c1=O)c1ccccc1,10.1% (inactive),–
Oc1cc2c(cc1CN1CCN(c3ccccc3)CC1)OCO2,-8.2% (inactive),–
